Measured values as given in the supplement of paper PMC10849652.
About 7,900 targets were measured; listed, in parts, are those with a hit and a random draw of the rest. About 0.6% of all pairs of compound and target were hits.

Tests used:
Assay in all cases: log2 fold change, soluble protein after heating vs DMSO (PISA); higher = thermal stabilisation; K562 cells, 10 uM, 30 min; active = over 0.2 and 3.5 SD of the protein, either way, in both replicates (recomputed)
[1] = compound: CC[C@@H]1C(=O)N(C)c2cnc(Nc3ccc(C(=O)NC4CCN(C)CC4)cc3OC)nc2N1C1CCCC1
Outline: (§1)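 For each measurement, 10 μM compound was applied for 30 min to K562 cells at 2×10^6 cells/mL. Aliquots were heated for 3 min across 48°C-58°C, pooled, and extracted in PBS with 0.5% NP-40 at 4°C; the supernatant after 21,000xg for 90 min was soluble protein. This was quantified by TMTpro 16plex LC-MS/MS with channel sums equalised, and thermal stability was reported relative to control samples from duplicates, on a log2 fold-change scale.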

volasertib = compound: CC[C@@H]1C(=O)N(C)c2cnc(Nc3ccc(C(=O)N[C@H]4CC[C@H](N5CCN(CC6CC6)CC5)CC4)cc3OC)nc2N1C(C)C [volasertib]
Outline: as §1

[2] = compound: CC[C@H](C)N1C=C(C2=C(C=C(C=C21)C3=CN=C(C=C3)N4CCNCC4)C(=O)NCC5=C(C=C(NC5=O)C)C)C
Outline: as §1

epoxomicin = compound: CC[C@H](C)[C@@H](C(=O)N[C@@H]([C@@H](C)O)C(=O)N[C@@H](CC(C)C)C(=O)[C@]1(CO1)C)NC(=O)[C@H]([C@@H](C)CC)N(C)C(=O)C [epoxomicin]
Outline: as §1

[3] = compound: CCn1c(C(=O)N(C2CC2)C2CC2)cc2c3c(ncn3C)c(Nc3cc(C)n(C)n3)nc21
Outline: as §1

[4] = compound: CCn1cc(-c2ccnc3[nH]c(-c4cccc(CN(C)C)c4)cc23)c(-c2ccc(NC(=O)N(C)C)cc2)n1
Outline: as §1

[5] = compound: CN(C)CC(=O)Nc1ccc2[nH]c(=O)c3ccccc3c2c1
Outline: as §1

rosiglitazone = compound: CN(CCOC1=CC=C(C=C1)C[C@H]2C(=O)NC(=O)S2)C3=CC=CC=N3 (racemic) [rosiglitazone]
Outline: as §1

[6] = compound: CN1C2=C(C3=C1C(=O)N(N=C3)CC4=CC(=CC=C4)N)SC(=C2)S(=O)C
Outline: as §1

[7] = compound: CN1CCC(CNc2ccc3ncc(-c4cccc(OC(F)(F)F)c4)n3n2)CC1
Outline: as §1

saracatinib = compound: CN1CCN(CCOc2cc(OC3CCOCC3)c3c(Nc4c(Cl)ccc5c4OCO5)ncnc3c2)CC1 [saracatinib]
Outline: as §1

sotrastaurin = compound: CN1CCN(c2nc(C3=C(c4c[nH]c5ccccc45)C(=O)NC3=O)c3ccccc3n2)CC1 [sotrastaurin]
Outline: as §1

alvocidib = compound: CN1CC[C@H](c2c(O)cc(O)c3c(=O)cc(-c4ccccc4Cl)oc23)[C@H](O)C1 [alvocidib]
Outline: as §1

Tubastatin A = compound: CN1CCc2c(c3ccccc3n2Cc2ccc(C(=O)NO)cc2)C1 [Tubastatin A]
Outline: as §1

[8] = compound: CNC(=O)C1=CC=CC=C1NC2=NC(=NC=C2Cl)NC3=C(C=C(C=C3)N4CCOCC4)OC
Outline: as §1

defactinib = compound: CNC(=O)c1ccc(Nc2ncc(C(F)(F)F)c(NCc3nccnc3N(C)S(C)(=O)=O)n2)cc1 [defactinib]
Outline: as §1

rucaparib = compound: CNCc1ccc(-c2[nH]c3cc(F)cc4c3c2CCNC4=O)cc1 [rucaparib]
Outline: as §1

[9] = compound: CNc1nc(-c2ccc3c(N)n[nH]c3c2)cc(N2C[C@@H](C(=O)NC3CCCCC3)CC[C@H]2C)n1
Outline: as §1

encorafenib = compound: COC(=O)N[C@@H](C)CNc1nccc(-c2cn(C(C)C)nc2-c2cc(Cl)cc(NS(C)(=O)=O)c2F)n1 [encorafenib]
Outline: as §1

[10] = compound: COC(=O)[C@H](CCSC)NC(=O)C1=C(C=C(C=C1)NC[C@H](CS)N)C2=CC=CC=C2
Outline: as §1

Measured: log2 fold change

NDUFB8 (UniProt O95169)
Sequence of UniProt O95169 (O95169 whole entry, looked up): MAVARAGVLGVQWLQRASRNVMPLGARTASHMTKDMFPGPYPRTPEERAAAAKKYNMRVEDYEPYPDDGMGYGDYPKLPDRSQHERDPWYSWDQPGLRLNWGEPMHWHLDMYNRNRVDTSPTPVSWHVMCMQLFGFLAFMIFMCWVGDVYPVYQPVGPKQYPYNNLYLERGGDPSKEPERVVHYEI
inactive: [1] 0.008 | volasertib -0.016 | [2] -0.036 | epoxomicin 0.074 | [3] 0.041 | [4] 0.055 | [5] 0.016 | rosiglitazone 0.025 | [6] 0 | [7] 0.097 | saracatinib -0.064 | sotrastaurin 0.071 | alvocidib -0.077 | Tubastatin A -0.016 | [8] 0.002 | defactinib -0.037 | rucaparib 0.003 | [9] -0.073 | encorafenib 0.016 | [10] -0.048

MRPS17 (UniProt Q9Y2R5)
inactive: [1] -0.111 | volasertib -0.018 | [2] 0.022 | epoxomicin -0.043 | [3] -0.059 | [4] 0.043 | [5] 0.069 | rosiglitazone 0.057 | [6] 0.022 | [7] -0.016 | saracatinib -0.017 | sotrastaurin -0.138 | alvocidib 0.002 | Tubastatin A 0.072 | [8] 0.105 | defactinib 0.096 | rucaparib 0.185 | [9] 0.096 | encorafenib 0.016 | [10] -0.047

MT-ATP6 (UniProt P00846)
Sequence of UniProt P00846 (P00846 whole entry, looked up): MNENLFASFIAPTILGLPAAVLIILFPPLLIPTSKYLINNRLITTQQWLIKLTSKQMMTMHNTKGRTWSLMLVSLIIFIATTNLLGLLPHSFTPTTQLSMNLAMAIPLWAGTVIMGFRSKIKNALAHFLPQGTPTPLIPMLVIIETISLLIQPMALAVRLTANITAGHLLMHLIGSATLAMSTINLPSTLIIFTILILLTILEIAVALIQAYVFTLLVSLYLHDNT
inactive: [1] 0.043 | volasertib -0.091 | [2] -0.057 | epoxomicin 0.105 | [3] -0.053 | [4] -0.152 | [5] -0.095 | rosiglitazone 0.502 | [6] -0.239 | [7] -0.16 | saracatinib 0.253 | sotrastaurin -0.059 | alvocidib -0.058 | Tubastatin A 0.122 | [8] -0.018 | defactinib -0.095 | rucaparib 0.06 | [9] -0.176 | encorafenib 0.016 | [10] 0.05

NCAPD2 (UniProt Q15021)
Sequence of UniProt Q15021 (Q15021 whole entry, looked up): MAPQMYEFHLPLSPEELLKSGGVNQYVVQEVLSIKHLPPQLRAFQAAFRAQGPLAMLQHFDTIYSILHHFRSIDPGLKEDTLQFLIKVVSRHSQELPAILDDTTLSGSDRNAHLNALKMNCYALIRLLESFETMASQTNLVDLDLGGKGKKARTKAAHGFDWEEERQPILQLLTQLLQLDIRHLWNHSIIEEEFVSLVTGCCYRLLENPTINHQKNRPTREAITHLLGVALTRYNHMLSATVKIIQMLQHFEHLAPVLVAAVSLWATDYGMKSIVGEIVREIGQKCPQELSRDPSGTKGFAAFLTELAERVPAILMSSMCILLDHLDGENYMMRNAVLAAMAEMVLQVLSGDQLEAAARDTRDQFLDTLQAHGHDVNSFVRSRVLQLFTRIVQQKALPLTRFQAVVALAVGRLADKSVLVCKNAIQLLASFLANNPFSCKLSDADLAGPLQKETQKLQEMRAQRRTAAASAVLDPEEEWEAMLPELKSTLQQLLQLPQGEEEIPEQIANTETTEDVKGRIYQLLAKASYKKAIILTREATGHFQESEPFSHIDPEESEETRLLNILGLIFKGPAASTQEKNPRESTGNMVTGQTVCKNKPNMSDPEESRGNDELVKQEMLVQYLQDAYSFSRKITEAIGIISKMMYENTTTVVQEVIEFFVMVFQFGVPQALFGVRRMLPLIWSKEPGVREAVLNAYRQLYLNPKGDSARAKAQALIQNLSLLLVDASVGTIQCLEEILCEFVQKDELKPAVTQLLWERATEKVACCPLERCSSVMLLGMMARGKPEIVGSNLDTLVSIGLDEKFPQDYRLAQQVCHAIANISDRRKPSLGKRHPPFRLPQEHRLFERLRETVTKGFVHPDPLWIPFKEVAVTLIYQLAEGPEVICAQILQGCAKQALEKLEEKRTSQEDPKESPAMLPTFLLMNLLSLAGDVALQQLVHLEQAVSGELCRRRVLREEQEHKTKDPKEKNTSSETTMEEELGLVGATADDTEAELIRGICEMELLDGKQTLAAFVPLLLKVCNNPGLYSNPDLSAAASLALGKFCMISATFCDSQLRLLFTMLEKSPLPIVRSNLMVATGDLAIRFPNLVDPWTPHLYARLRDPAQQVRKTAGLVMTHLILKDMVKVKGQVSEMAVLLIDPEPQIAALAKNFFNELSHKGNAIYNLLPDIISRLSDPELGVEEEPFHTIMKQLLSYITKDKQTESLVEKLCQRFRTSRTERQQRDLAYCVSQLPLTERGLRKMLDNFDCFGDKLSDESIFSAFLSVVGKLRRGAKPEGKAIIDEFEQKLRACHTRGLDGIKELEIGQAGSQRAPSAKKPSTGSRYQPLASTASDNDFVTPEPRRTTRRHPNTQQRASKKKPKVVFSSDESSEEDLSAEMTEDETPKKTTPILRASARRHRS
inactive: [1] -0.131 | [2] 0.081 | epoxomicin 0.019 | [3] -0.085 | [4] 0 | [5] 0.075 | rosiglitazone 0.023 | [6] 0.044 | [7] -0.098 | saracatinib -0.052 | sotrastaurin -0.145 | alvocidib -0.029 | Tubastatin A 0.012 | [8] 0.111 | defactinib -0.052 | rucaparib 0.142 | [9] 0.008 | encorafenib 0.11 | [10] -0.025
active: volasertib -0.486

OTUD4 (UniProt Q01804)
Sequence of UniProt Q01804 (Q01804 whole entry, looked up): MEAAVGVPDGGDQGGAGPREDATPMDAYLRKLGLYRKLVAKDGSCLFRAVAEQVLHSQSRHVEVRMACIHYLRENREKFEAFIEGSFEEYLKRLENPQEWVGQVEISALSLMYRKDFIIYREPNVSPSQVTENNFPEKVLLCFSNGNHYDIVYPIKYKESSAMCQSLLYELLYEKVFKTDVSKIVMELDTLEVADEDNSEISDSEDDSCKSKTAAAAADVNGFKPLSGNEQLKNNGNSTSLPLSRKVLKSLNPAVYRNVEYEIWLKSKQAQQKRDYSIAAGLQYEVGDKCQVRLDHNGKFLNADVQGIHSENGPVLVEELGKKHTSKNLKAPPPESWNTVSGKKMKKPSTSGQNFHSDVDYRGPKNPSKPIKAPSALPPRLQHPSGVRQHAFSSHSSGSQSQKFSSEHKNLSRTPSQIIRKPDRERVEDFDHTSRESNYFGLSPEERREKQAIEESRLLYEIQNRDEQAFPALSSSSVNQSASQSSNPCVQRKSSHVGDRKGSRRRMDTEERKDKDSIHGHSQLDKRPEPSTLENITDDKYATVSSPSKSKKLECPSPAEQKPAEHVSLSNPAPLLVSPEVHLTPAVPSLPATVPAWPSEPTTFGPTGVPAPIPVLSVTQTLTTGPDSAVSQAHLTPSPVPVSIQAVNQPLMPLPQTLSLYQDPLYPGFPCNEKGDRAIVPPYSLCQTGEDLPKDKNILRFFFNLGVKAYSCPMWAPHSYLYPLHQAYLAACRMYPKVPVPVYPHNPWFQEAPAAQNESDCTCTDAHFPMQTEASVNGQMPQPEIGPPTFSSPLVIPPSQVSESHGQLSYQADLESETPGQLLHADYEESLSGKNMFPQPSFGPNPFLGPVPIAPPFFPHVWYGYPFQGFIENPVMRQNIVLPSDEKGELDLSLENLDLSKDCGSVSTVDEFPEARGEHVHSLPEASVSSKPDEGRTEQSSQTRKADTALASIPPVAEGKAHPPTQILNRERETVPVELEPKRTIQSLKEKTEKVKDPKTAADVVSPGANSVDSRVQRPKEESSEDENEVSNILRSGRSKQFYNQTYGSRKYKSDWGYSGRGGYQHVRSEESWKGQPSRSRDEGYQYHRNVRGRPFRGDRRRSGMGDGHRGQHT
inactive: [1] 0.078 | volasertib -0.067 | [2] 0.009 | epoxomicin -0.085 | [3] -0.016 | [4] 0.098 | [5] 0.011 | rosiglitazone -0.013 | [6] 0.041 | [7] 0.075 | saracatinib -0.031 | sotrastaurin -0.017 | alvocidib 0.036 | Tubastatin A -0.018 | [8] -0.014 | defactinib 0.054 | rucaparib 0.136 | [9] 0.019 | encorafenib 0.036 | [10] 0.001

MORC3 (UniProt Q14149)
Sequence of UniProt Q14149 (Q14149 whole entry, looked up): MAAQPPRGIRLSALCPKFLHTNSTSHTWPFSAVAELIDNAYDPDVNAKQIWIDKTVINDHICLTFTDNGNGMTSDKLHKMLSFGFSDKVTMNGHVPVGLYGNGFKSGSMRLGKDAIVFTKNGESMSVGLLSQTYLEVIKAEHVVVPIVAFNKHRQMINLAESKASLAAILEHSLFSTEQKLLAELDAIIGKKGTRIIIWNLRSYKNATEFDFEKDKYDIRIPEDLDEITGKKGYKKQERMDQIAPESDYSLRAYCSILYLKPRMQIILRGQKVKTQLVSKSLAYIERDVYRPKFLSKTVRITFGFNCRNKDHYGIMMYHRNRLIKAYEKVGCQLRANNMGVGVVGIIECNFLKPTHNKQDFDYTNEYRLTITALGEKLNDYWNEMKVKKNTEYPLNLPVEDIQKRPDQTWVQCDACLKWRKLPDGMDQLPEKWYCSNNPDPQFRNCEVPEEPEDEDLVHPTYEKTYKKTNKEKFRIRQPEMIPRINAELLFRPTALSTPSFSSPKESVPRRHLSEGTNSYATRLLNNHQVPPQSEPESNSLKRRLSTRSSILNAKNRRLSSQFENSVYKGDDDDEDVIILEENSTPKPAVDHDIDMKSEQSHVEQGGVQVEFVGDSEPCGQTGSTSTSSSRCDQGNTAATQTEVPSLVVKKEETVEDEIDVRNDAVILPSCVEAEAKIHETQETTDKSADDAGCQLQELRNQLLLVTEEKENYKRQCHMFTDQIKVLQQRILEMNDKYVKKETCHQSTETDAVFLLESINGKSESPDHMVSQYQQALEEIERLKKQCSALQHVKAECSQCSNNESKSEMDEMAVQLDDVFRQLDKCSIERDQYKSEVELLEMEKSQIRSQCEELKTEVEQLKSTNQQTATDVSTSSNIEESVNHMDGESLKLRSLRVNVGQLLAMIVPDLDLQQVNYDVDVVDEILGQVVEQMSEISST
inactive: [1] -0.141 | [2] 0.086 | epoxomicin 0.125 | [3] -0.02 | [4] -0.027 | [5] 0.071 | rosiglitazone 0.084 | [6] -0.058 | [7] -0.017 | saracatinib 0 | sotrastaurin -0.141 | alvocidib -0.08 | Tubastatin A -0.247 | [8] 0.249 | defactinib -0.184 | rucaparib 0.044 | [9] -0.02 | encorafenib 0.076 | [10] -0.048
active: volasertib -0.509

MKRN2 (UniProt Q9H000)
Sequence of UniProt Q9H000 (Q9H000 whole entry, looked up): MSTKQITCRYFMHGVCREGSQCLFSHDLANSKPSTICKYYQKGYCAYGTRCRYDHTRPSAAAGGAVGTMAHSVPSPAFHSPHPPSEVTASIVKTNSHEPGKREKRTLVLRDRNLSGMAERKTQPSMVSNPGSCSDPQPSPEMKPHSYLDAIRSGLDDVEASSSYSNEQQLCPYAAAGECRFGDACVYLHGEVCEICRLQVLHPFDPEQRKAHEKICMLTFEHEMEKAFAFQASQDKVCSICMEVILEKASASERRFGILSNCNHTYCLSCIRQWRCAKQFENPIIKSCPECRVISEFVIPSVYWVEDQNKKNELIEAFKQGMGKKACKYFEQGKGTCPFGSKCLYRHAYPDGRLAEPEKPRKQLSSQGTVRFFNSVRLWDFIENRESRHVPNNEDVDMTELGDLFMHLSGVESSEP
active: volasertib -0.633
inactive: [1] -0.08 | [2] 0.106 | epoxomicin -0.068 | [3] -0.064 | [4] 0.193 | [5] 0.126 | rosiglitazone 0.063 | [6] 0.152 | [7] 0.082 | saracatinib -0.203 | sotrastaurin -0.024 | alvocidib -0.002 | Tubastatin A 0.177 | [8] -0.08 | defactinib -0.049 | rucaparib 0.258 | [9] 0.007 | encorafenib 0.109 | [10] -0.005
